This passage reports growth inhibition results from PubChem BioAssay (NCI).

Compounds without any hit were thinned out: in the full panel of roughly 79,000, 15% have a hit. Unmarked numbers belong to inactive results. Activity calls are given as the source filed them. No stated cut-off is given here; in the data, active means growth inhibition above about 70%; inactive means the rest.

The first experiment can be described thus: NCI Yeast Anticancer Drug Screen. Data for the sgs1 mgt1 strain (AID 161).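 Further: 0% = growth of cultures given vehicle only.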 The conditions noted are these: S. cerevisiae sgs1 mgt1 strain, at 50.0 µM, active compounds read high. A digest of the protocol:
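Read-out: growth inhibition vs vehicle controls. Cells: mutant yeast strain deficient in DNA damage repair.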
Turning to `COc1cc(-c2c3c(cc4c2OCO4)CC(O)C(C(=O)O)C3)cc(OC)c1OC` (configuration not stated), the growth inhibition was 0.4%.

For the molecule `O=C1CCC([N+](=O)[O-])C(c2ccccc2Cl)N1` (configuration not stated), the growth inhibition is 20.1%.

On to `COC(=O)CCSc1ccccc1`, for which the growth inhibition was 5.45%.

`Cc1cc(C)cc(C(=O)NCc2ccc[n+]([O-])c2)c1`: the growth inhibition is -6.35%.

On to `Nc1ncccc1C(=O)O`, for which the growth inhibition is -2.8%.

As for `O=C1c2ccccc2Cc2ccccc21`, the growth inhibition is -1.7%.

As for `O=C(O)CCn1ccc2ccccc21`, the growth inhibition was 4.8%.

For `CCCCCCCCC1C(CCCCCCCC(=O)N(CC)CCCOCC)C2(Cl)C(Cl)=C(Cl)C1(Cl)C2(Cl)Cl` (configuration not stated), the growth inhibition was 13.9%.

Consider `Cc1cnc2[nH]c(-c3ccccc3)cc(=O)c2c1`, for which the growth inhibition was -0.9%.

On to `COc1ccc(CSC(=S)Nc2ccc(N=Nc3ccccc3)cc2)cc1`, for which the growth inhibition was 24.6%.

As for `O=P(OCCCl)(OCCCl)C(c1ccccc1)(c1ccccc1)c1ccccc1`, the growth inhibition is 72.6% (active).

Take `CC(=O)c1ccncc1`: the growth inhibition is 6.65%.

In the case of `CCOc1ccccc1NC(=O)C(=O)Cc1nc2ccccc2s1`, the growth inhibition is -2%.

For `CC1CCCC(C)(C)/C1=N/O` (configuration not stated), the growth inhibition was 12.5%.

In the case of `O=[N+]([O-])c1ccc(S(=O)(=O)c2ccc(NCN3CCCCC3)cc2)cc1`, the growth inhibition was 26.9%.

On to `CN(N)C(=O)Nc1ccc([N+](=O)[O-])cc1`, for which the growth inhibition was -2.7%.

As to `CN(C)CCC1(C2=CCCC2)CC/C(=C\c2ccc3c(c2)OCO3)C1=O` (configuration not stated), the growth inhibition was -22.2%.

Take `CC(=O)NNC(=S)/N=C\c1c(O)c2ccccc2oc1=O`: the growth inhibition is -34.2%.

Take `NC(Cc1ccccc1)C(=O)Nc1cccnc1` (configuration not stated): the growth inhibition was 7.75%.

In the case of `CCN(CC)CCCC(C)Nc1cc(C)c2nc(C)cc(C)c2c1C` (configuration not stated), the growth inhibition was 17%.

`CCCCCCCCCCCCCC/C=N/Nc1ccc([N+](=O)[O-])cc1[N+](=O)[O-]`: the growth inhibition is 13.5%.

Regarding `C/C(=C/C(C)C)C(C)(C#N)C(N)=O` (configuration not stated), the growth inhibition was 1.2%.

The nature of a further experiment: NCI Yeast Anticancer Drug Screen. Data for the cln2 rad14 strain (AID 165).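 Further: 0% = growth equal to vehicle treated cultures.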 The following applies: S. cerevisiae cln2 rad14 strain, at 50.0 µM, active compounds read high. The procedure, abridged: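 The screen exposed genetically defined yeast (cln2 rad14) to test compounds and scored growth inhibition relative to vehicle-treated controls.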
As to `O=C(O)C(C1=CCCCC1)C1(O)CCCCC1` (configuration not stated), the growth inhibition was -5.85%.

As to `CC(=O)Nc1ccc(I)cc1`, the growth inhibition was -0.8%.

On to `NC(=O)c1cccc[n+]1[O-]`, for which the growth inhibition is 6.05%.

As for `COc1ccc(N=Cc2ccc(N(CCC#N)S(=O)(=O)c3ccccc3)cc2)cc1`, the growth inhibition was 11.2%.

Regarding `Cc1c(-c2ccccc2)c(=O)oc2ccc(Cl)cc12`, the growth inhibition is -9.85%.

For `CC1=CC(=O)N2[C@H](OC[C@@H]2C(C)C)O1`, the growth inhibition was 14.7%.

In the case of `CN(C)c1nc2nc[nH]c2c(=S)n1C`, the growth inhibition was 24.6%.

As to `CC(C)(C)OC(=O)NC1CCCCC1NC(=O)C(=O)NC1CCCCC1NC(=O)OC(C)(C)C` (configuration not stated), the growth inhibition was 4.2%.

As for `O=C(Cc1cc2c(cc1[N+](=O)[O-])OCO2)c1c[nH]c2ccc(Br)cc12`, the growth inhibition is 18.5%.

With `COCC(=O)C(C(C)=O)C(c1ccncc1)C(C(C)=O)C(=O)COC` (configuration not stated), the growth inhibition was -10.2%.

In the case of `O=C(NC/C(Cl)=C/Cl)Nc1cccc2c1CCCC2`, the growth inhibition was -10.8%.

On to `Cn1c(=O)c2c(nc(C3CC3)n2C)n(C)c1=O`, for which the growth inhibition was -16.6%.

Consider `COCc1ccccc1P(c1ccccc1COC)c1ccccc1COC`, for which the growth inhibition was 16.2%.

For the molecule `Oc1ccc(Cl)cc1C=Nc1cnc2ccccc2c1`, the growth inhibition is -10.9%.

With `CCOC(OCC)n1ncnc1NC(=S)NCc1ccccc1`, the growth inhibition is -2.7%.

As to `CC(=O)Nc1cc2cc(NC=C(C#N)C#N)ccc2oc1=O`, the growth inhibition is 15.9%.

Take `CCOC(=O)/C(C#N)=C/N=c1ccccn1C`: the growth inhibition is -25.1%.

Take `CC(C)=NNC(=O)Nc1cccc(C)c1C`: the growth inhibition is -47.3%.

Regarding `COc1cc(-c2c3c(cc4c2OCO4)CC(O)C(C(=O)O)C3)cc(OC)c1OC` (configuration not stated), the growth inhibition is 15.1%.

As for `O=C1CCC([N+](=O)[O-])C(c2ccccc2Cl)N1` (configuration not stated), the growth inhibition is -0.9%.

For `COC(=O)CCSc1ccccc1`, the growth inhibition was 6.7%.

Consider `Cc1cc(C)cc(C(=O)NCc2ccc[n+]([O-])c2)c1`, for which the growth inhibition is -11.9%.

For the molecule `Nc1ncccc1C(=O)O`, the growth inhibition was -12.1%.

As for `O=C1c2ccccc2Cc2ccccc21`, the growth inhibition was -19.4%.

For `O=C(O)CCn1ccc2ccccc21`, the growth inhibition was 5.9%.

In the case of `CCCCCCCCC1C(CCCCCCCC(=O)N(CC)CCCOCC)C2(Cl)C(Cl)=C(Cl)C1(Cl)C2(Cl)Cl` (configuration not stated), the growth inhibition is -10.6%.

For `Cc1cnc2[nH]c(-c3ccccc3)cc(=O)c2c1`, the growth inhibition is -23.2%.

With `COc1ccc(CSC(=S)Nc2ccc(N=Nc3ccccc3)cc2)cc1`, the growth inhibition is 25.4%.

Regarding `O=P(OCCCl)(OCCCl)C(c1ccccc1)(c1ccccc1)c1ccccc1`, the growth inhibition is 36.9%.

`CC(=O)c1ccncc1`: the growth inhibition is -27.4%.

As to `CCOc1ccccc1NC(=O)C(=O)Cc1nc2ccccc2s1`, the growth inhibition was -6.75%.

For the molecule `CC1CCCC(C)(C)/C1=N/O` (configuration not stated), the growth inhibition was 12.8%.

On to `O=[N+]([O-])c1ccc(S(=O)(=O)c2ccc(NCN3CCCCC3)cc2)cc1`, for which the growth inhibition was -3.95%.

Regarding `CN(N)C(=O)Nc1ccc([N+](=O)[O-])cc1`, the growth inhibition is 7.45%.

For the molecule `CN(C)CCC1(C2=CCCC2)CC/C(=C\c2ccc3c(c2)OCO3)C1=O` (configuration not stated), the growth inhibition was 16.4%.

`CC(=O)NNC(=S)/N=C\c1c(O)c2ccccc2oc1=O`: the growth inhibition was -13.2%.

As to `NC(Cc1ccccc1)C(=O)Nc1cccnc1` (configuration not stated), the growth inhibition was -44.6%.

Turning to `CCN(CC)CCCC(C)Nc1cc(C)c2nc(C)cc(C)c2c1C` (configuration not stated), the growth inhibition was -13%.

As for `CCCCCCCCCCCCCC/C=N/Nc1ccc([N+](=O)[O-])cc1[N+](=O)[O-]`, the growth inhibition is 6.25%.

On to `C/C(=C/C(C)C)C(C)(C#N)C(N)=O` (configuration not stated), for which the growth inhibition is 8.25%.
